G9a inh – inhibitors of human histone lysine methyltransferase G9a. Q96KQ7. G9a H3K9 monomethylation, AlphaScreen, 2 h. Potency, µM (series often up to 102 µM), actives largely listed as inhibitors. hit rate 8.8% among 350,000; also: nearly all actives have a fitted effect of over 75% in size
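Enzyme 20 nM + cpd, 15 min RT; add b-H3K9 pep 500 nM / SAM 20 uM; 2 h RT; anti-H3K9me1 Ab 0.5 ug/mL + SA donor / anti-rabbit acceptor beads 20 ug/mL each, 10 min; AlphaScreen read.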
HP1b chromo inh – blocks HP1-beta chromodomain binding to methylated histone tails | AID 540317 | AlphaScreen HP1-beta / biotin-H3K9me3 peptide binding | Potency, µM (doses to about 114 µM), hits mostly inhibitors | P83916 | hit rate 0.56% among 390,000; also: nearly all actives have a fitted effect of over 70% in size
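AlphaScreen: HP1-beta (50 nM) preformed 30 min with biotin-H3(1-18)K9me3 peptide (50 nM) in PBS pH 7.4, 0.01% Tween-20. Compound added for 30 min at RT, then streptavidin donor/nickel chelate acceptor beads (10 ug/mL) for 30 min.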
BAZ2B block – BAZ2B (human) inhibition; AlphaScreen BAZ2B-H3K14Ac peptide displacement; Potency, µM (doses to about 114 µM), hits mostly inhibitors; Q9UIF8; hit rate 4.4% among 360,000; also: nearly all actives have a fitted effect of over 60% in size
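Protein-peptide AlphaScreen: BAZ2B 50 nM, b-H3K14Ac 50 nM, 1x PBS pH 7.4 + 0.01% Tween-20. Preincubation 30 min RT; cpd 30 min RT (top 110 uM); beads 20 min RT, light-protected.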
JMJD2A Tudor – JMJD2A Tudor domain (human) inhibition | O75164 | AlphaScreen JMJD2A-Tudor / H3K4me3 peptide binding | Potency, µM (series often up to 114 µM), usual class: inhibitors | hit rate 4.4% among 390,000; also: nearly all actives have a fitted effect of over 50% in size
Sfp PPTase inh – Sfp phosphopantetheinyl transferase inhibition. Q9F4F7. Biochemical Sfp PPTase activity, qHTS. Potency, µM, actives largely listed as inhibitors. hit rate 3.5% among 310,000. AID 1490;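 also: the enzyme is Sfp with the accession as filed and its product quenches rhodamine fluorescence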
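Step 1, compound plus 15 nM Sfp-PPTase, 15 min, room temperature. Step 2, add rhodamine-CoA (5 uM) and BHQ-2-YbbR (12.5 uM). Step 3, read 525/598 nm fluorescence at 0 and 30 min.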
Large screens that a line does not name were inactive. This is a sample that favours compounds with a hit; in the whole collection about 12% have one here. Calls follow the shape of the dose curve; as a rule, active = well fitted curve in the direction sought with a large enough effect; inconclusive = small, poorly fitted or top-dose-only effect, or another doubt; inactive = no such curve, though single readings can be large; an effect the other way counts as inactive or inconclusive.

COc1cccc(-n2c(=O)c3c4c(sc3n(Cc3ccccc3C#N)c2=O)CCCC4)c1	none (no result: Sfp PPTase inh)
COc1cc(C(=O)NNC(=O)CNC(=O)C2CCCCC2)ccc1OC(C)C	none (no result: G9a inh, BAZ2B block, Sfp PPTase inh)
COc1ccc([N+](=O)[O-])cc1/C=N/NC(=O)c1nonc1N	none
O=C(Nc1cccs1)Nc1ccccc1Cl	G9a inh inconclusive, Sfp PPTase inh 44.7µM
CCOc1ccc(CCNC(=O)COC(=O)/C=C/c2ccc(C)o2)cc1OCC	G9a inh inconclusive, Sfp PPTase inh 56.2µM
Cc1ccc(NC(=O)CC2Oc3ccccc3NC2=O)c(C)c1 (centres undefined)	G9a inh inconclusive
COc1ccc(OC)c(NC(=O)c2ccc3c(c2)c(C)c(C)n3Cc2ccc(F)cc2)c1	G9a inh inconclusive, BAZ2B block 25µM, JMJD2A Tudor inconclusive (no result: Sfp PPTase inh)
N#C/C(=C/c1ccc(OCc2ccc(C(=O)O)cc2)cc1)C(=O)Nc1ccccc1	G9a inh 50.1µM, BAZ2B block 79.4µM, JMJD2A Tudor 25.1µM
Cc1ccccc1CC(=O)N1CCN(C(=O)C2CCCO2)CC1 (centres undefined)	none
O=C(O)Cc1ccc(C(=O)CSc2ccccc2)s1	G9a inh 56.2µM, BAZ2B block 50.1µM, JMJD2A Tudor 56.2µM
CCCCn1c(N)c(N(CCOC)C(=O)c2cc3c(s2)CCC3)c(=O)[nH]c1=O	G9a inh 17.8µM (no result: Sfp PPTase inh)
COCCN(CC(=O)Nc1cccc(C)c1C)C(=O)Cc1sc(C)nc1-c1ccc(F)cc1	none (no result: Sfp PPTase inh)
O=C(N/N=C/C(Br)=C/c1ccccc1)C(O)c1ccccc1 (centres undefined)	none
Brc1ccc2ncnc(Nc3ccc(N4CCOCC4)cc3)c2c1	BAZ2B block 45µM, JMJD2A Tudor inconclusive
CC[n+]1ccc(C)c2cc(P(=O)(c3ccccc3)c3ccccc3)ccc21	G9a inh inconclusive, HP1b chromo inh inconclusive, BAZ2B block 45µM, JMJD2A Tudor inconclusive
COc1ccc(OC)c(-c2csc(NC(=O)CN3C(=O)C4CCCCC4C3=O)n2)c1 (centres undefined)	G9a inh 50µM, HP1b chromo inh inconclusive, BAZ2B block inconclusive, JMJD2A Tudor inconclusive (no result: Sfp PPTase inh)
C=C(C)Cn1c(CCn2c3ccccc3c3ccccc32)n[nH]c1=S	G9a inh inconclusive
Cc1ccc(-c2nnn(CC(=O)N(Cc3ccco3)C(C(=O)NC(C)(C)C)c3cccs3)n2)o1 (centres undefined)	G9a inh 12.6µM, BAZ2B block inconclusive, Sfp PPTase inh inconclusive
COCC(=O)N(C)c1nnc(-c2ccccn2)s1	BAZ2B block 56µM
N#CC1(NC(=O)COc2ccc(S(=O)(=O)N3CCCC3)cc2[N+](=O)[O-])CCCCC1	G9a inh 14µM (no result: Sfp PPTase inh)
C=CCC(NC(C)c1ccccc1)c1ccco1 (centres undefined)	HP1b chromo inh inconclusive, BAZ2B block 50.1µM, JMJD2A Tudor 2.51µM, Sfp PPTase inh inconclusive (no result: G9a inh)
COc1ccc(Cl)cc1Nc1nc(N)c2ccccc2n1	G9a inh 79.4µM
CNC(=S)N1N=C(c2ccc(OC)cc2)CC1c1ccc(N(C)C)cc1 (centres undefined)	BAZ2B block 11.2µM, JMJD2A Tudor 35.5µM (no result: G9a inh)
C[C@H]1CCCC(=O)CCC/C=C/c2c(O)cc(O)cc2C(=O)O1	none (no result: G9a inh, HP1b chromo inh, BAZ2B block, JMJD2A Tudor)
CSCC[C@H](NC(=O)C1CCN(S(=O)(=O)c2ccc(C)cc2)CC1)C(=O)NC1CCS(=O)(=O)C1 (some centres undefined)	G9a inh 56.2µM
CCOc1ccc(CN2CCSCC2)cc1	G9a inh inconclusive, HP1b chromo inh inconclusive, BAZ2B block inconclusive, JMJD2A Tudor 3.5µM
COc1ccccc1N1CCN(CC(O)COCCOc2ccc(Br)cc2)CC1 (centres undefined)	BAZ2B block inconclusive, JMJD2A Tudor inconclusive
O=C(CCN1C(=O)C2C3CC(C(Br)C3Br)C2C1=O)OCC(=O)c1ccccc1 (centres undefined)	JMJD2A Tudor 79µM
COc1cccc(C2NC(CC(C)C)(C(=O)O)C3C(=O)N(Cc4ccccc4)C(=O)C23)c1O (centres undefined)	none
Cc1ccc(NS(=O)(=O)c2cc(C(=O)Nc3cccnc3)ccc2C)cc1	G9a inh 79µM, JMJD2A Tudor inconclusive
CCc1cccc(C)c1NC(=O)Cn1ccn(-c2ccc(F)cc2)c(=O)c1=O	none (no result: Sfp PPTase inh)
CCOC(=O)C1=C(C)N(CC(C)C)C(=O)/C1=C\c1ccc(OCC(=O)Nc2ccccc2)cc1	G9a inh 50µM
CN(Cc1ccco1)c1ncncc1-c1ccccc1Cl	Sfp PPTase inh 79µM (no result: HP1b chromo inh, BAZ2B block, JMJD2A Tudor)
COc1ccc(C(C)=O)cc1COC(=O)c1ccc(S(=O)(=O)N(C)C)cc1	BAZ2B block inconclusive
Cc1cc(O)ccc1NC(=S)NC(=O)c1cncc(Br)c1	G9a inh inconclusive, Sfp PPTase inh 56µM
OCC1OC(c2ccc3c(c2)OCO3)C=CC1Oc1cc(Cl)cc(Cl)c1 (centres undefined)	none (no result: G9a inh, HP1b chromo inh, BAZ2B block, JMJD2A Tudor)
NC(C(=O)O)(c1ccc(P(=O)(O)O)cc1)C1CC1 (centres undefined)	none (no result: HP1b chromo inh, BAZ2B block, JMJD2A Tudor)
N#Cc1c(SCC(=O)Nc2nc3ccccc3s2)sc2c(O)cc(=O)[nH]c12	G9a inh inconclusive, HP1b chromo inh inconclusive, BAZ2B block 45µM, JMJD2A Tudor 8.9µM (no result: Sfp PPTase inh)
Cc1ccc(S(=O)(=O)N2CCCCC2C(=O)N2CCN(Cc3ccccc3)CC2)cc1 (centres undefined)	G9a inh 11.2µM, BAZ2B block inconclusive
CCN(CC)C(=O)[C@H]1C[C@H](CC(=O)NC/C=C(\C)CCC=C(C)C)C(=O)N2CCc3c([nH]c4cc(-c5ccco5)ccc34)[C@]12C	HP1b chromo inh inconclusive, JMJD2A Tudor 31.6µM (no result: G9a inh, BAZ2B block, Sfp PPTase inh)
Cc1ccc(NC(=O)CN2C(=O)S/C(=C\c3ccccn3)C2=O)cc1C	none
CCOC(=O)N1CCN(S(=O)(=O)N2CCCC(C(=O)NCc3cc(Br)ccc3OC)C2)CC1 (centres undefined)	BAZ2B block inconclusive (no result: Sfp PPTase inh)
CCS(=O)(=O)N1CCc2cc(C(=O)Nc3cccc(C)c3C)ccc21	JMJD2A Tudor inconclusive (no result: Sfp PPTase inh)
CN1CCN(C(=O)c2cc3c(=O)n4ccccc4nc3s2)CC1	G9a inh 50µM
CN(C)C(=O)CSc1nnc(-c2ccncc2)n1Cc1ccco1	none
O=C(CC(=O)NC1CCCCC1)N/N=C/c1ccccc1[N+](=O)[O-]	G9a inh 45µM
CC(=O)Nc1ccc(NC(=O)COC(=O)c2ccccn2)cc1	G9a inh 45µM, BAZ2B block 50µM
Cc1oc(-c2ccc(C(=O)NCCC(C)C)cc2)nc1CS(=O)(=O)c1ccccc1	none (no result: Sfp PPTase inh)
COCc1ccc(C(=O)NCC2(N3CCCCC3)CCCCC2)cc1	G9a inh inconclusive, BAZ2B block 79.4µM, JMJD2A Tudor 12.6µM
COc1ccc(N=C2SC(C(=O)N3CCN(c4ccc([N+](=O)[O-])cc4)CC3)CC(=O)N2C)cc1 (centres undefined)	BAZ2B block inconclusive (no result: G9a inh)
C=CCC(C)(O)c1ccsc1 (centres undefined)	none (no result: G9a inh, HP1b chromo inh, BAZ2B block, JMJD2A Tudor)
O=C(CN(Cc1cccs1)C(=O)c1csnn1)NC1CCCC1	HP1b chromo inh inconclusive, JMJD2A Tudor 79µM
CCc1ccc(NC2=CC(=O)CC(c3ccco3)C2)cc1 (centres undefined)	G9a inh 50.1µM, BAZ2B block inconclusive, JMJD2A Tudor inconclusive, Sfp PPTase inh inconclusive
O=C(COC(=O)c1ccc2c(c1)C(=O)N(Cc1ccncc1)C2=O)Nc1ccccc1[N+](=O)[O-]	JMJD2A Tudor inconclusive
